# Measurements reported in PubChem BioAssay AID504834 (National Center for Advancing Translational Sciences (NCATS), 2011).
# The campaign covered roughly 320,000 compounds. About 22,000 (6.9%) were called active. Inconclusive results (about 27%) are left out. Calls come from the whole dose curve; as a rule, active = well fitted inhibition curve with a large enough effect; inconclusive = small, poorly fitted or top-dose-only effect, or another doubt; inactive = no such curve, though single readings can be large or run the other way. The full list was thinned out, with actives kept by preference.
# Assay: Primary qHTS for delayed death inhibitors of the malarial parasite plastid, 96 hour incubation
# Details: P. falciparum luciferase reporter growth; series mostly up to 28.7 µM; activity change, negative = inhibition: at the top concentration
# Outline: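 Infected RBCs, 2% Hct / 0.05% parasitemia final; luciferase-reporter P. falciparum; cpd 96 h, 37 C, 5% CO2; luciferase detection reagent; luminescence.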
# % is set by controls: 0 for no effect and ±100 for the full control effect; potency is the fitted concentration of half-maximal effect.
SMILES,"activity change, negative = inhibition",Potency
CCc1ccccc1NC(=O)NCCN1CCCCC1,-5.82% (inactive),–
N#CC1=C(N)N(c2ccccc2)C2=C(C(=O)CCC2)C1c1ccccc1 (centres undefined),–,2.08 µM (active)
CCc1c(C)nc(SCC(=O)NC2CCCC2)[nH]c1=O,0% (inactive),–
O=C(Nc1cccnc1)c1cccc(S(=O)(=O)N2CCCC2)c1,22.3% (inactive),–
Cc1ccc(C(=O)N(CC(=O)NC2CCCC2)c2ccc(F)cc2)s1,8.88% (inactive),–
CN(CC(=O)Nc1ccc(F)c(F)c1F)C(=O)C1CC(=O)N(C2CCCC2)C1 (centres undefined),51.1% (inactive),–
O=C(CN1CCN(S(=O)(=O)c2ccc(Cl)s2)CC1)N1CCCCC1,-16.4% (inactive),–
CCC(CCC(C)C1CCC2C3CC=C4CC(O)CC[C@@]4(C)C3CC[C@@]12C)C(C)C (some centres undefined),19% (inactive),–
COc1cccc(/C=N/NC(=O)c2[nH]nc3c2CCc2ccccc2-3)c1O,11.3% (inactive),–
O=C(COc1ccc(Cl)cc1)Nc1ccc2oc(=O)ccc2c1,77.3% (inactive),–
COc1cccc(N(CC(=O)NC2CCCC2)C(=O)Cn2nnc(-c3ccc(C)cc3)n2)c1,13.2% (inactive),–
Cc1cc(C)c2c(-n3cccc3)c(NC(=O)OCc3ccccc3)sc2n1,–,13.1 µM (active)
CC(=O)Nc1ccc(NC(=O)COc2ccc(-c3ccccc3)cc2)cc1,-13.8% (inactive),–
Cc1c(C)n2c(SCC(=O)N3CCCC3)nnc2[nH]c1=O,13.1% (inactive),–
CCOc1ccc(N(CC(=O)Nc2cccc(OC)c2)S(C)(=O)=O)cc1,-19.7% (inactive),–
COc1ccc(C)cc1NC(=O)CNCc1cccs1,–,11.7 µM (active)
O=C(Nc1cccc(Cl)c1Cl)c1ccccc1NC(=O)C1CC=CCC1C(=O)O (centres undefined),–,14.7 µM (active)
CC(=O)Oc1cc2c(C(=O)NCCN3CCOCC3)c(C)oc2c2ccccc12,15.9% (inactive),–
CC(=O)Nc1cccc(C(=O)OCN2C(=O)c3ccccc3C2=O)c1,-2.17% (inactive),–
CN(Cc1ccc(F)cc1Cl)S(=O)(=O)c1cccs1,0.235% (inactive),–
CCOc1ccc(NC(=O)CCC(=O)NNC(=O)NC2CCCCC2)cc1,31.6% (inactive),–
CCOc1ccc2c(c1)c(=O)c(S(=O)(=O)c1ccc(C)cc1)cn2CC,31.1% (inactive),–
C/C(=N\NC(=S)NCc1ccccc1)c1ccc(Cl)cc1,-8.47% (inactive),–
CCOC(=O)c1cc(NC(=O)c2cccnc2)cc(C(=O)OCC)c1,-1.24% (inactive),–
O=C(O)c1ccccc1CSc1nc2ccccc2s1,58.7% (inactive),–
CC(C)c1nc2sc3c(c2c(=O)n1N)CC(C)(C)OC3,–,4.65 µM (active)

SMILES,"activity change, negative = inhibition",Potency
Cc1ccc(S(=O)(=O)N2CCCC2C(=O)NCc2ccco2)cc1 (centres undefined),-13.6% [at 5.75 µM] (inactive),–
CC(C)OCCCNc1ncnc2c1[nH]c1ccc(F)cc12,–,0.185 µM (active)
Cc1ccc(Cl)c(OCC(=O)NN2CCN(C)CC2)c1,7.77% (inactive),–
CN(C(=O)c1cccc([N+](=O)[O-])c1)c1ccccc1C(=O)NCc1ccccc1,9.28% (inactive),–
O=C(CNC(=O)c1ccccc1Br)NCCSc1ccc(Br)cc1,9.38% (inactive),–
CN(C)c1ccc(C=C2C(=O)OC3(CCCC3)OC2=O)cc1,26.7% (inactive),–
COc1cc2c(cc1NC(=O)COC(=O)/C=C/c1ccccc1)oc1ccccc12,49.8% (inactive),–
Cc1nc2c(C(=O)NCc3ccc4c(c3)OCO4)c[nH]n2c(=O)c1Cc1ccccc1F,69.3% (inactive),–
O=C(N/N=C/c1cccc(Br)c1)c1ccc(N2CCCC2=O)cc1,11.4% (inactive),–
CN(C)CCN(C(=O)C1=COCCO1)c1nc2ccc(Cl)cc2s1,-2.53% (inactive),–
O=C(NCCc1csc(-c2ccccc2)n1)c1ccccc1F,0.738% (inactive),–
Cc1ccc(-c2cc(C(=O)NN)n[nH]2)o1,-13.1% (inactive),–
Cc1cc2cc(CNC(=O)c3cccs3)ccc2[nH]1,-7.56% (inactive),–
Cc1cccc(C(=O)OC(C)CN2CCN(C)CC2)c1 (centres undefined),46.6% (inactive),–
COc1ccc(CCNC(=O)CS(=O)(=O)Cc2nc(-c3ccc(C)cc3)oc2C)cc1OC,4.87% (inactive),–
COC(=O)c1c(NC(=O)C(=O)N2CCCCC2)sc2c1CC(C)(C)OC2,-9.87% (inactive),–
COc1ccc(NC(=O)NC2CC3CCCC(C2)N3Cc2ccccc2)cc1 (centres undefined),108% (inactive),–
O=C(c1cccc(Br)c1)N1CCN(C2=NS(=O)(=O)c3ccccc32)CC1,24.3% (inactive),–
O=C1CCN(CCCc2ccccc2)CCN1CCO,5.15% (inactive),–
CCN(CC)S(=O)(=O)c1cccc(C(=O)Nc2ccccc2)c1,-28% (inactive),–
O=C(Nc1cc(C(F)(F)F)ccc1Cl)c1cc(C2CC2)on1,-29.2% (inactive),–
CCN(CC)S(=O)(=O)c1ccc2[nH]c(=O)cc(C(=O)N(C)C3CCS(=O)(=O)C3)c2c1 (centres undefined),-24.5% (inactive),–
CCOc1ccc2sc(NS(=O)(=O)c3ccc(N)cc3)nc2c1,30.6% (inactive),–
Fc1ccc(-c2csc(-c3ccc(C4SCCS4)cc3)n2)cc1F,96.5% (inactive),–
Cc1cccc(NC(=O)Nc2cccc(Oc3c(F)c(F)c(F)c(F)c3F)c2)c1,–,2.08 µM (active)
CN1C(=O)c2ccc(C(=O)Nc3ccc(Br)cn3)cc2C1=O,-14% (inactive),–

SMILES,"activity change, negative = inhibition",Potency
CCO[C@@H]1OC(C(=O)N2CCOCC2)=C[C@H](C)[C@H]1CCCO,93.2% (inactive),–
COc1ccccc1N(CC(=O)N1CCCCC1)S(=O)(=O)c1ccccc1,–,11.7 µM (active)
CCC(=O)Nc1ccc(C(=O)Nc2cccc(OC)c2)cc1,25.3% (inactive),–
COC(=O)C1(C)NC(c2ccccc2OC)C2C(=O)N(c3ccccc3)C(=O)C21 (centres undefined),25.5% (inactive),–
Cc1ccc(CNC(=O)C2CCCN2S(=O)(=O)c2ccc3c(c2)C(C)(C)C(=O)N3C)cc1 (centres undefined),–,1.47 µM (active)
Cc1ccccc1NC(=S)N(CCCN1CCOCC1)Cc1cccs1,–,3.7 µM (active)
COc1cccc(CNC(=O)c2nnn(CC(=O)Nc3cc(Cl)ccc3C)c2N)c1,–,3.7 µM (active)
Cc1ccc(-n2nc3c(=O)n(C(C)C(=O)NCc4ccc5c(c4)OCO5)nc(C)c3c2C)cc1 (centres undefined),–,1.31 µM (active)
CC(C)c1ccc(/C=C2\NC(=O)NC2=O)cc1,-19.4% (inactive),–
CCCn1c(=O)c2c(C(F)(F)F)cc(-c3cccs3)nc2n(CCC)c1=O,-4.47% (inactive),–
CCOC(=O)C1=C(c2ccccc2)NC(=O)NC1c1cc(OCC)c(O)c([N+](=O)[O-])c1 (centres undefined),-18.3% (inactive),–
COc1ccc(C(=O)Nc2ccccc2C(=O)N/N=C/c2ccccc2OC)cc1,-12.8% (inactive),–
O=C(O)C(c1ccccc1)N1C(=O)/C(=C\c2ccc(-c3cccc(Cl)c3)o2)SC1=S (centres undefined),-4.8% (inactive),–
CN(C)S(=O)(=O)c1cccc(C(=O)Nc2cccnc2)c1,–,3.29 µM (active)
Cc1ccc2nc(COc3ccc(N(C)S(=O)(=O)c4ccccc4)cc3)cc(=O)n2c1,–,10.4 µM (active)
Cc1ccsc1C(=O)OCC(=O)Nc1cccc(F)c1,133% (inactive),–
Cc1cnc(NC(=O)c2ccc(Cl)nc2)s1,-12.9% (inactive),–
CC1CCCCN1C(=S)NCc1ccccc1 (centres undefined),15.1% (inactive),–
Cc1nc(N2CCN(c3ccccn3)CC2)c2c(C)c(C(=O)Nc3ccc(F)cc3)sc2n1,–,4.15 µM (active)
COC(=O)C1=C(c2ccc(F)cc2F)C[C@@H]2CC[C@H]1N2C(=O)NC1CC1,39.5% (inactive),–
Cc1ccc(C(=O)OCC(=O)Nc2ccc(Cl)cn2)cc1S(=O)(=O)N1CCOCC1,3.68% (inactive),–
CSc1ccc(NC(=O)/C=C/C(=O)O)cc1,10.9% (inactive),–
NNC(=O)CNC(c1ccccc1)c1cc(Cl)ccc1NC(=O)c1ccccc1 (centres undefined),244% (inactive),–
Cc1ccc2nc(SCC(=O)N3CC(C)OC(C)C3)nc(=O)n2c1 (centres undefined),6.36% (inactive),–
CC1(C)CC(=O)C=C(Nc2ccccc2)C1,0% (inactive),–
Cc1ccc(C)c(C(=O)N2CCC(n3nccc3NC(=O)C3CC3)CC2)c1,28.5% (inactive),–

SMILES,"activity change, negative = inhibition",Potency
O=C(O)[C@@H](S)[C@H](S)C(=O)O,–,1.69 µM (active)
Cc1cc(C)c2c(-c3ccc(F)cc3)c(C#N)c(=O)n(C)c2n1,2.64% (inactive),–
CC1=C(C(=O)OCc2ccccc2)C(c2ccc(C(F)(F)F)cc2)NC(=O)N1CCCCCC(=O)O (centres undefined),–,13.1 µM (active)
CCOC(=O)C1CCN(C(=O)Nc2ccc(Cl)cc2)CC1,-7.09% (inactive),–
CCC(CC)NC(=O)/C=C/c1cccc([N+](=O)[O-])c1,-22.9% (inactive),–
CC[N+](CC)(CC)CCCCCCCCCC[N+](CC)(CC)CC,–,0.37 µM (active)
CSCCC(NC(=O)c1ccco1)C(=O)Nc1cc(C)ccn1 (centres undefined),157% (inactive),–
Cc1cc(C(=O)NCCc2ccc(Cl)cc2)n(-c2ccccc2)n1,2.42% (inactive),–
CC(=O)N(CC1CCCO1)C1(C(=O)NC2CCCC2)CCCCC1 (centres undefined),–,10.4 µM (active)
Cn1c(SCC(=O)N2CCCC2)nnc1-c1ccc2c(c1)OCO2,-17.5% (inactive),–
C=CCN1C2CCCC1CC(NC(=S)Nc1cccc(OC)c1)C2 (centres undefined),22.2% (inactive),–
CC(C)C(NC(=O)C1CCC(C(C)(C)C)CC1)C(=O)NCCCN1CCCCC1 (centres undefined),–,13.1 µM (active)
CCCOc1ccc(C2NC(=O)NC(c3ccccc3)=C2C(C)=O)cc1OCC (centres undefined),–,4.65 µM (active)
NS(=O)(=O)c1cccc(NC(=O)CC23CC4CC(CC(Br)(C4)C2)C3)c1,23.8% (inactive),–
COc1ccc(C(=O)N2CCN(c3ncccn3)CC2)cc1S(=O)(=O)N1CCOCC1,29.3% (inactive),–
Cc1nn(Cc2ccccc2)c(C)c1NS(=O)(=O)c1ccccc1,–,10.4 µM (active)
COC(=O)c1ccc(NC(=O)CSc2nncn2-c2cccnc2)cc1,-14.8% (inactive),–
CCc1noc(C)c1C(=O)Oc1ccc(N(C)S(=O)(=O)c2ccc(C)c(C)c2)cc1,2.36% (inactive),–
O=C1CN(C(=O)c2cc(F)cc(F)c2)c2ccccc2N1,21.9% (inactive),–
O=C(CSc1nnc(CN2CCCC2)n1-c1ccc(F)cc1)c1ccc2c(c1)OCO2,29.9% (inactive),–
c1cnc(N2CCN(c3ccc4ccccc4n3)CC2)nc1,264% (inactive),–
Cc1ccc(-c2csc(-c3cc(C)on3)n2)cc1,82.6% (inactive),–
CCc1cccc(CC)c1NC(=S)NCc1ccc2[nH]c(C)cc2c1,–,2.62 µM (active)
O=C(CNc1ccccc1N1CCCC1=O)Nc1cc(Cl)ccc1-n1cncn1,41.9% (inactive),–
O=C1CCC(C(=O)N2CCCCO2)CN1Cc1cccc(C(F)(F)F)c1 (centres undefined),-3.04% (inactive),–
Cc1ccc(N2CC(C(=O)Nc3ccc(S(=O)(=O)N4CCCC4)cc3)CC2=O)cc1C (centres undefined),49.4% (inactive),–
